# Experimental data from PubChem BioAssay AID1476 (National Center for Advancing Translational Sciences (NCATS), 2009).
# Among all 200,000 compounds or so, about 4,500 (2.2%) were called active. About 12% were inconclusive and are not listed. The full list was thinned out, with actives kept by preference. Unmarked numbers belong to inactive results. Calls follow the shape of the dose curve; as a rule, active = well fitted inhibition curve with a large enough effect; inconclusive = small, poorly fitted or top-dose-only effect, or effect the other way; inactive = flat fitted curve, though single readings scatter.
# Molecular target: Cruzipain (Trypanosoma cruzi) (UniProt P25779)
# Sequence (P25779 123-467 limits assumed): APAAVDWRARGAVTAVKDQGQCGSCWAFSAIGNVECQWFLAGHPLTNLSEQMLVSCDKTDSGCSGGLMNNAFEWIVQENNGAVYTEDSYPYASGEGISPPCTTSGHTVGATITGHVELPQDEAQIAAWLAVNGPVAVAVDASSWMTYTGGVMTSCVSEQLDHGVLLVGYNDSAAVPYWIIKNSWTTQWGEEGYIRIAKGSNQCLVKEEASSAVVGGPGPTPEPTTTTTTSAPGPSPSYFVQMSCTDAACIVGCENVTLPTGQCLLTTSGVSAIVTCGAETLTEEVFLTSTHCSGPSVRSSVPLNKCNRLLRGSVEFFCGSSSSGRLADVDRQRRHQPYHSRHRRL
# Test: qHTS Assay for Promiscuous and Specific Inhibitors of Cruzain (without detergent); also: nearly all actives have a fitted effect of over 40% in size;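 as to max response, negative = inhibition: plate controls were enzyme without inhibitor for no effect and buffer without enzyme for full effect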
# Conditions: purified cruzain, Z-FR-AMC fluorescence, no detergent
# Procedure, shortened: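 Purified cruzain at 1.5 nM, pre-incubated 15 min with compound at room temperature in 100 mM sodium acetate pH 5.5, 5 mM DTT, 0.00005% Triton X-100. Reaction started with 2 uM Z-FR-AMC; AMC fluorescence increase over 60 s gives rate.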
# Potency is read from the fitted curve at half-maximal effect.
SMILES,"max response, negative = inhibition",Potency
CCOC(=O)c1ccccc1NC(=O)CCc1c(C)nc2c(c1C)c(=O)n(C)c(=O)n2C,-1.55%,–
Cc1ccc(-n2ncc(C(=O)N(C)Cc3ccccc3)c2-n2cccc2)cc1,19.8%,–
Cc1cc(C)cc(OCc2nnc(SCC(=O)Nc3ccccc3)o2)c1,4.82%,–
Cc1ccc(CNC(=O)CCC(=O)N2CC(C)Sc3ccccc32)cc1 (stereo not drawn),3.17%,–
Cc1ccc(Nc2nnc(SCC(=O)c3cc4ccccc4o3)s2)cc1C,–,15.8 µM (active)
O=S(=O)(Nc1ccc2nc(-c3cccc(Cl)c3)oc2c1)c1ccccc1,5.84%,–
O=c1cc(CN2CCN(c3cccc(Cl)c3)CC2)c2cc3c(cc2o1)CCCC3,–,12.6 µM (active)
CCOc1ccccc1NC(=O)CCc1ccc(C)o1,8.1%,–
Cc1cccc(NC(=O)COc2ccccc2C)n1,10.4%,–
COc1ccc(OCCCn2c(C)nc3cc(C)c(C)cc32)cc1,11.2%,–
Cc1nn(C)cc1C(=O)NNC(=S)Nc1ccc(Cl)cc1,-0.36%,–
Cc1ccccc1CN1CCC(CNC(=O)c2cc3ccc4cccnc4c3[nH]2)CC1,-9.74%,–
CNc1nc(-c2ccccc2OC)nc2ccccc12,-18.4%,–
Cc1nc(-c2ccc(NC(=O)c3cccs3)cc2)cs1,-25.5%,–
Cc1ccc(OCC(=O)N/N=C\c2ccco2)c(C)c1,4.92%,–
O=C(CSc1nccn1C1CCCC1)Nc1cc(C(F)(F)F)ccc1Cl,9.92%,–
O=C(COc1ccc([N+](=O)[O-])cc1)Nc1ccc(N2CCCC2)cc1,–,7.94 µM (active)
CS(=O)(=O)c1ccc2nc(NC(=O)C3CCCCC3)sc2c1,6.38%,–
O=C(COc1ccccc1Cl)Nc1ccc2nc(SCC(=O)N3CCCC3)sc2c1,-3.05%,–
Cc1nnc(NC(=O)CSc2nc3c([nH]c4ccccc43)c(=O)n2-c2cccc(Cl)c2)s1,2.35%,–
c1ccc2[nH]c(NCCN3CCOCC3)nc2c1,-8.64%,–
O=C(NCc1ccc(Cl)cc1)c1ccc2c(c1)nnn2C1CCCC1,-10.2%,–

SMILES,"max response, negative = inhibition",Potency
NC(=O)c1c(NC(=O)CSc2nnc(-c3ccco3)n2N)sc2c1CCCC2,-17%,–
CC(=O)N1CCCc2ccc(NS(=O)(=O)c3ccc(F)cc3F)cc21,8.5%,–
N#Cc1c(NC(=O)CSc2nc3ccccc3c(=O)n2Cc2ccco2)sc2c1CCCC2,–,10 µM (active)
Cc1ccc(CCNC(=O)C2CCN(c3nnc(-n4cccc4CNc4ccc(C)cc4)s3)CC2)cc1,-8.42%,–
CC1(c2ccccc2)CC(C)(C)N(C(=O)c2cc([N+](=O)[O-])cc([N+](=O)[O-])c2)c2ccccc21 (stereo not drawn),–,25.1 µM (active)
Cn1cc(/C=C/c2nc3ccccc3c(=O)n2-c2cccc([N+](=O)[O-])c2)c2ccccc21,–,10 µM (active)
Cc1ccc(C)c(NC(=O)Cn2ccn(-c3ccc(F)cc3)c(=O)c2=O)c1,-16.8%,–
COc1cccc(C(=O)c2sc3nc(-c4ccccc4)cc(C(F)(F)F)c3c2N)c1,-13.2%,–
c1ccc(Nc2nc(-c3ccncc3)cs2)nc1,2.93%,–
CC(=O)c1c(C)[nH]c(C(=O)OCC(=O)Nc2sc3c(c2C#N)CCCC3)c1C,11.6%,–
Cc1nn(CC(=O)Nc2nc3ccccc3s2)c(C)c1[N+](=O)[O-],-6.47%,–
O=C(Nc1ccc2c(c1)CCC2)c1cccc(S(=O)(=O)N2CCN(c3ccc(F)cc3)CC2)c1,–,20 µM (active)
Cc1cccc2c1-c1sc(C(=O)Nc3ccc(F)cc3F)cc1CO2,-26.4%,–
CCC(CC)c1nn2cc(-c3ccccc3)nc2s1,-2.39%,–
N#CC1=C(SCc2ccccc2)NC(=O)C(C#N)C12CCCC2 (stereo not drawn),-1.74%,–
CCCc1cc(=O)n2[nH]c(NCc3ccc(CC)cc3)nc2n1,-8.1%,–
Cc1ccc2nc(COc3ccccc3NC(=O)Nc3ccc(F)c(Cl)c3)cc(=O)n2c1,4.26%,–
Cc1ccc(-c2csc(NC(=O)c3cccs3)n2)cc1,7.26%,–
COc1ccc(CCNC(=O)c2cnc3sc(N4CCCCCC4)nn3c2=O)cc1OC,2.6%,–
CCCC1=Nc2cc(C(=O)NCc3ccco3)ccc2Sc2ccccc21,-12.6%,–
CCCc1nc2ccccc2c(C(=O)OCC(=O)c2ccc3c(c2)NC(=O)CO3)c1CC,-2.97%,–
COCCNc1ncnc2c1c(-c1ccccc1)cn2-c1ccc(C)c(Cl)c1,6.98%,–

SMILES,"max response, negative = inhibition",Potency
CC(=O)COc1ccc2c(-c3ccccc3)cc(=O)oc2c1,2.99%,–
CCN(CC)CCNC(=O)c1cc2c(=O)oc3ccc(C)cc3c2s1,-5.21%,–
O=C(Nc1nc2ccc(F)cc2s1)c1nc(SCc2ccccc2F)ncc1Cl,1.9%,–
CCOC(=O)c1ccc(NC(=O)C2CCN(S(=O)(=O)c3ccc4c(c3)CCCC(=O)N4)CC2)cc1,1.28%,–
Cc1ccc(Cc2cnc(NC(=O)/C(C#N)=C/c3ccc(-c4cccc([N+](=O)[O-])c4)o3)s2)cc1,–,3.16 µM (active)
COc1ccc(-c2csc(NC(=O)CCCc3cccs3)n2)cc1,–,10 µM (active)
CCOc1ccccc1NC(=O)Cn1c(=O)n(Cc2ccco2)c(=O)c2sc3ccccc3c21,-0.26%,–
Cc1cc(F)ccc1NC1(c2ccccc2)C(=O)c2ccccc2C1=O,-5.27%,–
O=C(Cn1ncn2nc(-c3cccs3)cc2c1=O)NCc1cccc(Br)c1,-9.74%,–
COC(=O)c1cc(NC(=O)CCc2c(C)nc3c4c(C)cc(C)nc4nn3c2C)cc(C(=O)OC)c1,-14.1%,–
Cc1ccc(CCC(=O)Nc2ncc(Cc3cc(Cl)ccc3Cl)s2)o1,–,25.1 µM (active)
O=C(Nc1ccccc1)c1nnsc1S(=O)(=O)c1ccc(Cl)cc1,-8.46%,–
CCc1ccccc1NC(=O)c1cc(-c2ccc3c(c2)OCO3)on1,-1.06%,–
COc1ccccc1CNC(=O)C(Cc1ccccc1)NS(=O)(=O)c1ccc2c(c1)oc(=O)n2C (stereo not drawn),-15.4%,–
CCCOC(=O)c1c(NC(=O)c2cnn3c2NC(c2ccccc2)CC3C(F)(F)F)sc2c1CCCC2 (stereo not drawn),–,5.01 µM (active)
Cc1ccc(CNC(=O)c2c(O)nc3c(C)cccn3c2=O)cc1,-9.77%,–
COc1ccccc1CN1CCC(CNC(=O)c2cnn(-c3cccc(Cl)c3)c2C2CCN(C(=O)OC(C)(C)C)CC2)CC1,4.5%,–
Cc1nn(CC(=O)NCCc2ccccc2)c(=O)c2c1sc1ccccc12,-12%,–
O=C(NCCCc1ccccc1)c1ccc2c(c1)sc1nc(-c3ccc(F)cc3)cn12,4.05%,–
CC1=CC(=C(C#N)c2nc3ccccc3s2)C=C(C)N1c1ccc(F)cc1F,–,31.6 µM (active)
CC(=O)c1ccc2c(ccc3ccccc32)c1,6.49%,–
CCC(=O)N1CCc2cc(S(=O)(=O)NC(CC(C)C)C(=O)NCCc3cccc(C)c3)ccc21 (stereo not drawn),-3.67%,–

SMILES,"max response, negative = inhibition",Potency
COCCn1c(=O)c(-c2cccs2)nc2cncnc21,2.13%,–
CS(=O)(=O)c1ccc(-c2nnc(NC(=O)c3ccc4c(c3)OCCO4)o2)cc1,0.217%,–
COc1ccc(OC)c(-c2csc(-c3c(N)c(C(=O)c4ccccc4)n4ccccc34)n2)c1,-9.44%,–
O=C(CCc1nc2ccccc2c(=O)[nH]1)OCC(=O)c1cccc(Cl)c1,-3.88%,–
Cc1ccc(-n2c(C)cc(/C=N\NC(=O)CC(=O)NC(C)C)c2C)cc1,-4.29%,–
Cc1cccc(NC(=O)c2nnn(CC(=O)Nc3ccc(C(C)C)cc3)c2N)c1C,–,20 µM (active)
O=C(NC1=NCCS1)[C@H](Cc1ccccc1)N1C(=O)c2ccccc2C1=O,-18.4%,–
O=C(Nc1ccc(Cl)c(Cl)c1)N1CC=C(c2ccccc2)CC1,–,31.6 µM (active)
COCCn1c(SCC(=O)Nc2ccc3c(c2)CCC3)nc2ccccc2c1=O,7.57%,–
Cc1ccc(C)c(S(=O)(=O)c2nnn3c2nc(N2CCOCC2)c2sccc23)c1,0.86%,–
Cc1ccc(S(=O)(=O)N2CC(=O)Nc3ccccc32)cc1C,2.47%,–
CCOc1ccc(N(CC)S(=O)(=O)N2CCCC(C(=O)NCc3ccc(SC)cc3)C2)cc1 (stereo not drawn),16%,–
COc1ccc(-c2nnc(SCc3cccnc3)o2)cc1,15.4%,–
COc1ccc(OC(C)C(=O)NCCc2nc3ccccc3[nH]2)cc1 (stereo not drawn),-6.55%,–
Brc1ccc(/C=N/N2CCN(C3c4ccccc4-c4ccccc43)CC2)s1,–,12.6 µM (active)
C=CCNC(=S)N/N=C/c1ccc(OCc2ccccc2)cc1,-2.25%,–
C/C(=N\Nc1nc2ccccc2[nH]1)c1cccs1,–,25.1 µM (active)
C/C(=C\c1ccco1)C1Nc2cccc3cccc(c23)N1,–,3.16 µM (active)
COc1cccc(C(=O)Nc2ccc3oc(-c4ccc5ccccc5c4)nc3c2)c1,–,12.6 µM (active)
CN(c1ccc(C(=O)NCc2ccccn2)cc1)S(C)(=O)=O,-4.77%,–
Cc1ccc(NC(=O)CSc2nc3ccccc3c3nc(CCn4cncc4C)nn23)cc1F,6.2%,–
CCOc1ccc(N(CC)S(=O)(=O)N2CCCC(C(=O)Nc3ccc(C(C)=O)cc3)C2)cc1 (stereo not drawn),-0.766%,–
